Assay results reported in ChEMBL document CHEMBL3988442, “University of Dundee, Small-Polar-MMV Screening Library” (2021).
Screen size: about 69,000 compounds; about 420 (0.61%) showed an effect of 50% or more. The list comes from a sample in which strong results are over-represented; it also holds similar structures and randomly drawn compounds.

target: T1, Histidine--tRNA ligase (Leishmania infantum) (UniProt A4I591); assay: Leishmania infantum Histidine tRNA synthetase (LdHisRS); format: functional; parameters: scale not given: in the data most compounds retested in dose-response had high values; details: 30 µM
T1 sequence (whole entry): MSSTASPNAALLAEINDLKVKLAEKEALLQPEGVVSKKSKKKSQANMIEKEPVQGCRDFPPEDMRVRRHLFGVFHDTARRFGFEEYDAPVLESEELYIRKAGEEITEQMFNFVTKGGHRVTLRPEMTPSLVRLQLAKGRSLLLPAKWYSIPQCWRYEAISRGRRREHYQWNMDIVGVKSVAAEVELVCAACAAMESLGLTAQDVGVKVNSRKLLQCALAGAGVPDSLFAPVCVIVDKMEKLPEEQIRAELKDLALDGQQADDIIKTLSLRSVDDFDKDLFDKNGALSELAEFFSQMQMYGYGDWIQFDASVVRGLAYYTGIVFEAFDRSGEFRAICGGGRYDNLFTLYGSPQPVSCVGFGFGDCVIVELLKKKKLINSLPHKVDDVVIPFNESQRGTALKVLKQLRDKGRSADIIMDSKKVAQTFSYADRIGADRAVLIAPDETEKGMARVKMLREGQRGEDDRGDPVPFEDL

Structure (SMILES)	Percent Effect [%]
Cc1nn(C)c(C)c1CCn1cncc1-c1ccc2c(c1)CC(C)N2C (configuration not stated)	53.7
O=C(Nc1ccc(CCN2CCSCC2)cc1)NC1CC1	16.4
OCCN1CCC2(CCc3cc(-c4ccoc4)ccc32)CC1	24
Cc1nc(CN)cc(N2CCC(O)(c3ccc(Cl)cc3)CC2)n1	7.04
Cc1nccn1-c1ccc(NS(=O)(=O)c2cnn(C)c2)cn1	31.3
COCCC(=O)N1CCN(CC2CC2)c2ccccc21	26.5
COc1cccc(SCCCn2cnc3c(N)ncnc32)c1	4.08
c1cnn(CCCO[C@@H]2CN(C3CCOCC3)[C@@H]3CCCO[C@@H]32)c1	15.3
Cc1nnc(NCc2ccccc2F)c(C#N)c1C	49.5
COc1ccc(OC)c(C2CCN(CC(C)(C)N3CCOCC3)C2)c1 (configuration not stated)	12.7
O=C(c1cccnc1)N1C[C@@H]2CC[C@H](C1)N(Cc1ccc(F)cc1Cl)C2	7.2
Cc1nc(CN2CCc3nc(NC(C)C)nc(C)c3C2)cs1	47.9
CC(C)[C@H](NS(C)(=O)=O)C(=O)NCc1cc(-c2ccco2)n[nH]1	54.3
NC(=O)C1=NC2=NS(=O)(=O)c3ccccc3N2N1Cc1ccc(Br)cc1	59.7
COC(=O)CC(C1=Cc2ccccc2OC1)c1oc(C)cc(=O)c1O (configuration not stated)	23.1
Cn1cccc1C(=O)N1CC[C@@H]2[C@@H]1CC(=O)N2CC1CCOCC1	19.3
Cn1ccc(CN2CCC(CC(=O)NC3CCCC3)CC2)cc1=O	-8.33
CNC(=O)[C@H]1C[C@@H]2CN(S(=O)(=O)c3cccc(F)c3)C[C@@H]2N1C	28.6
COc1ccccc1OCCNC(=O)CN1CCc2cncnc2C1	20.2
CC(CCc1cccn1C)NC(=O)Nc1cccn(C)c1=O (configuration not stated)	38.4
OC1CCCN(Cc2c(-c3ccco3)[nH]c3ncccc23)C1 (configuration not stated)	66.7
CN1C(=O)CO[C@H](c2ccc(NC(=O)Nc3ccccc3)cc2)[C@H]1CO	14.9

Structure (SMILES)	Percent Effect [%]
O=c1c(C(F)(F)F)cccn1Cc1nnc(-c2cccnc2)o1	11.5
COc1ccc(CC(=O)N(C)c2cccnc2N(C)C)c(Cl)c1	57.1
CC(C)C(=O)N1CC[C@H]2N(C)CC[C@@]2(C(=O)Nc2cccnc2)CC1	8.11
Cc1nc(C)n(CC2CCCN2Cc2nc(N)c3ccccc3n2)n1 (configuration not stated)	36.5
Cc1ccc(N2CCCC3(COCCN(c4nccs4)C3)C2)nn1 (configuration not stated)	11.4
Cc1oncc1C(=O)N1CC[C@H]2[C@H](CO[C@@H]2CNS(C)(=O)=O)C1	28.6
O=C(NC1CCC1)[C@@H]1CCO[C@@H]2CCN(CCc3ccccc3)C[C@H]21	15.4
CCc1nc(CN2CCOC(CNc3cccnn3)C2)cs1 (configuration not stated)	24.6
COc1ccccc1S(=O)(=O)N1CCN(C)[C@@H]2CS(=O)(=O)C[C@@H]21	-6.67
Cc1cc(-c2nn(C)c(Cl)c2CN2Cc3ccccc3C(O)C2)no1 (configuration not stated)	66.7
Cc1cc(NC(=O)CN2CCc3nn(C)c(=O)cc3C2)on1	56.7
CCCOCC1CCN(C(=O)Cn2cccc(C(F)(F)F)c2=O)C1 (configuration not stated)	12
CCn1nnc2c1C(COCCN(C)C)CN(Cc1ccco1)C2 (configuration not stated)	1.89
CCOCCN1CCN(Cc2nnc(-c3ccco3)o2)CC1	8.51
CC(C(=O)Nc1nccs1)N1CCc2nn(C)c(=O)cc2C1 (configuration not stated)	23.2
Cc1nccc([C@@H]2C[C@@H]3CCN(S(C)(=O)=O)C[C@H]3O2)n1	22.6
COc1ccc(C)cc1CN1CCC(c2cc3ncccc3cn2)CC1	60.6
Cc1ccc(CN2C[C@@H](OCc3csc(C)n3)[C@H]3COC[C@H]32)s1	21
CN1[C@H](CN2CCCC2)C[C@@H]2CN(Cc3ccoc3)CC[C@@H]21	6.84
Cc1ccc(S(=O)(=O)Nc2ccc(-n3nnn(C)c3=O)cc2)cc1	12.2
O=C(c1cocn1)N1C[C@@H]2CN(CC3CC3)CCO[C@@H]2C1	7.56
COCC(=O)N1CC[C@]2(O)CCN(Cc3cccnc3OC)C[C@@H]2C1	17.1

Structure (SMILES)	Percent Effect [%]
O=C(c1ccco1)N1CC[C@@H]2O[C@@H](COCCN3CCCC3)CC[C@@H]21	4.59
Cc1cc2nc(SCC(=O)N3CCCC3)n(-c3ccccc3)c(=O)c2[nH]1	51.4
Cc1ccc(C(=O)N2C[C@@H]3CC[C@H](C2)N(CC2CCC2)C3)s1	21.9
Cc1cccc(CN2C(=O)CC[C@@H]3[C@H]2CCN3Cc2cccnc2)n1	29.4
O=C(c1ccoc1)N1CC[C@H]2OCC[C@@]2(COc2ncccc2F)C1	24.5
Cc1nnc(N2CCc3cnc(C(C)C)nc3C2)c(C#N)c1C	46.7
O=C(c1cc(-c2ccco2)nc2c(Cl)cccc12)N1C[C@H]2CNC[C@H]2C1	53.3
CN(C(=O)c1ccccn1)c1nc2c(s1)CCc1c-2cnn1C	103
CN(Cc1cccnc1)c1nccc(N2CCN[C@H]3CS(=O)(=O)C[C@H]32)n1	12.9
Cc1nc(CN2CC[C@@H]3O[C@@H](C(=O)N4CCOCC4)C[C@@H]32)cs1	17.4
CC(C)CCN1N=C(C(=O)N2CCCCCC2)S(=O)(=O)c2ccccc21	10.2
O=C(CS(=O)(=O)Cc1csc(-c2ccc(F)cc2)n1)NCC1CC1	48.2
COCc1nc2cc(NCc3sc(C)nc3C)ccc2o1	79.5
CC(=O)c1ccc(C(=O)N2C[C@@H]3CC[C@H](C2)N(CC2CCC2)C3)s1	19.2
O=C(Nc1c(N2CCCC2)cccc1N1CCCC1)c1cnccn1	30.8
COc1ccc(CC(=O)N2CC[C@@H]3NC(=O)CC[C@@H]32)cc1	8.77
CN(C)CCN1CCCC12CCN(C(=O)c1cccn1C)CC2	5.88
CC(=O)N1CCN(C(=O)Cc2cnc(-c3c(Cl)cccc3Cl)s2)CC1	-1.1
Cc1cccc2c1nc(COCC(=O)O)n2-c1ccc(N)nc1	1.67
Cc1ccc(CN2C[C@@H]3C[C@H](C(=O)NCC4CC4)N(C)[C@@H]3C2)o1	10.1
O=C1CO[C@H]2CN(S(=O)(=O)c3ccccc3)C[C@H]2N1CC1CCCCC1	27.8
Cc1noc(C)c1C(=O)N1C[C@@H]2CCCO[C@@H]2[C@H](N(C)C)C1	7.96

Structure (SMILES)	Percent Effect [%]
Cn1cc(C(=O)Nc2cccc(F)c2)ccc1=O	26.5
c1ccc(Oc2ccc(OC34CCCN(CC3)C4)cc2)cc1 (configuration not stated)	61.2
COc1ccc(CN2C[C@H]3CN(Cc4ccncc4)C(=O)[C@H]3C2)cc1	21.4
CCOCC(=O)Nc1cc(C)cnc1OC	9.52
Cc1nc(CN2C[C@@H]3CN(C(=O)C4(C#N)CC4)C[C@@H]3C2=O)cs1	26.5
CCN(Cc1cccc2c1OCO2)CC1CCCO1 (configuration not stated)	20
CC(C)CC(=O)N1CC[C@@H]2[C@H](CC1)N(S(C)(=O)=O)CCS2(=O)=O	19.2
CC(C)=CCN1CCN(Cc2ncc[nH]2)[C@H]2CS(=O)(=O)C[C@H]21	0
Cc1cccc(N2Cc3nc(=O)n(Cc4cccc(F)c4)n3C2=O)c1	14.1
FC1(F)CCN(Cc2ccncc2)CC12CCN(c1cccnc1)C2 (configuration not stated)	19.1
Cc1ccccc1NC(=O)N1CCN(C(=O)C2CC2)[C@@H]2CS(=O)(=O)C[C@@H]21	4.92
NCC1Cc2cc(-c3nccc(N4CCC(O)CC4)n3)cc(F)c2O1 (configuration not stated)	51.4
CCCn1cc(-c2cc(-c3cnc(OC)nc3)c(C#N)c(N)n2)c(C)n1	16.4
CS(=O)(=O)N1C[C@@H](NC(=O)c2ccno2)[C@@H]2OCCC[C@@H]21	-4.54
COc1ccccc1N1CCC(NCc2c(C)noc2C)C1 (configuration not stated)	7.14
COc1cccc(OCC(=O)N(C)c2cccnc2N(C)C)c1	10.2
Cc1cc(CN2CCc3nn(C)c(=O)cc3C2)on1	103
COc1cccc(-c2n[nH]c3c2CN(C(=O)c2cc(C)n(C)n2)CC3)c1	0
CN(C)CCNC(=O)C1Cc2nc(-c3ccsc3)sc2N1CC1CC1 (configuration not stated)	22.2
CS(=O)(=O)N1CC[C@H]2C[C@@H](C(=O)N3CCOCC3)O[C@@H]2C1	-3.77
Fc1cccc(N2C[C@H]3CCN(c4cccnc4)C[C@H]3C2)c1	61.5
Cc1nc(C)n(CC2CCCN2Cc2nc(C)c3ccccc3n2)n1 (configuration not stated)	56.5

Structure (SMILES)	Percent Effect [%]
CCC[C@@H]1CN(C(=O)c2cc3ccccc3cc2O)C[C@H]1N(C)C	77.1
COc1ccccc1C1CC(=O)Nc2c1c(=O)[nH]n2C(C)C (configuration not stated)	16.5
COc1ccc(-c2nc(CCNCc3ccncc3)co2)cc1	24.5
O=C1C[C@H]2[C@@H](CCN2C(=O)Cc2ccccc2)N1Cc1cccnc1	9.62
Cc1csc([C@@H]2C[C@@H]3CCN(C(=O)c4cc(C)on4)C[C@H]3O2)n1	18.4
c1cncc(-c2ccc3c(c2)C2(CCNCC2)CC3)c1	-17.2
CN1C(=O)[C@H]2CC[C@@H]1CN(C(=O)c1nnc3n1CCCCC3)C2	17.8
O=C([C@@H]1C[C@@H]2CCN(C3CCOCC3)C[C@H]2O1)N1CCCC1	6.94
CN(C)S(=O)(=O)N1C[C@H]2CCC[C@@]2(COCc2ccccn2)C1	-17.6
CC(C)C1CCCN1C(=O)Nc1ccc(=O)n(C)c1 (configuration not stated)	119
CCCS(=O)(=O)N1CCO[C@H]2[C@@H](Oc3cccnc3)CC[C@@H]21	16.4
Cc1nnc(NC(=O)NCc2ccc(N3CCNC(=O)C3)cc2)s1	39.8
Cc1nc(CO[C@H]2CN(C(=O)c3cnoc3C)[C@@H]3COC[C@H]23)cs1	10
CCCc1ccc(CN2CCC3(CC2)CNC(=O)C3)o1	11.7
Cc1nccn1-c1cccc(C2CCCN(C3CCCCC3)C2)n1 (configuration not stated)	55.6
Cn1ncc2c1NC(=O)CC2c1ccccc1Cl (configuration not stated)	14.3
Cc1noc(C[C@@H]2COC[C@H]3CN(S(=O)(=O)C4CC4)C[C@@H]23)n1	12.8
C[C@@H]1C(=O)NC[C@H]2CN(Cc3ccc4c(c3)OCO4)C[C@H]21	15.6
c1ccc(-c2nnc(CN3C[C@@H]4CC[C@H](C3)N(CC3CCC3)C4)o2)cc1	21.3
